# Experimental data published in PubChem BioAssay.
# Where “and” joins values, the source holds several entries; their conditions need not be identical. Equal values may be shown once. A structure can be active in one record and inactive in another. Calls of active or inactive are those of the source.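 How the source made its calls, unless noted: active means mean z-score across replicates of 1.96 or higher in either the MELAS or the Rieske mutant cell line; inactive means the rest.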
# Key:
# [1] = Wnt pathway potentiators raising nuclear beta-catenin – imaging, WNT3A-conditioned medium, mouse C2C12, NPC library, primary screen (AID 1117326; in the data active means nuclear beta-catenin stimulation mostly above about 4.2%, no sharp cut-off; inactive means mostly below about 10%); settings: stronger effect = higher value
# [2] = stimulators of insulin release from INS-1E, primary screen, cell-based, 5 mM glucose, NPC library (AID 1117329;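 active means compound raises insulin release from rat beta cells at 5 mM glucose, no numeric limit stated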); settings: rat INS-1E insulin secretion, at 10 µM, stronger effect = higher value
# [3] = growth inhibition of GSK3B-pretreated HCT116 cells – cell-based, CellTiter-Glo, 0.2 to 20 µM (AID 1117336;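 active means compounds lowering colon cancer cell viability after pretreatment blocking the GSK3B kinase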); settings: HCT116 viability after GSK3B inhibitor, at 20 µM, stronger effect = higher value
# [4] = inhibition of endothelial tube formation, primary screen, imaging, VEGF stimulated, CD31 staining, tube area, NPC library (AID 1117340;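 active means compound that reduces growth-factor-driven endothelial tube area in a mixed cell culture, no cutoff stated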); settings: VEGF-stimulated ADSC/ECFC co-culture, at 10 µM, stronger effect = higher value
# [5] = GLP1 release stimulators, primary, NCI-H716, NPC library (AID 1117341;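 active means compound raises GLP1 secretion from the human gut endocrine cells, with no numeric limit stated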); settings: NCI-H716 cells, at 10 µM, stronger effect = higher value
# [6] = HCT116 colon cancer cell growth inhibition, primary screen, CellTiter-Glo luminescence, NPC library (AID 1117342;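 active means compounds that lower survival of HCT116 colon cancer cells in the luminescence readout, no numeric limit stated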); settings: at 20 µM (top of the series)
# [7] = reduced SW480 viability measured with CellTiter-Glo, NPC library, primary (AID 1117343;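 active means compounds that lower viability of the colon cancer cells in the luminescence readout, with no numeric limit stated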); settings: CellTiter-Glo luminescence; at 20 µM (top of the series)
# [8] = NPC library primary testing for decreased DLD-1 cell viability via CellTiter-Glo (AID 1117346;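 active means compounds that lower survival of DLD-1 colon cancer cells in the luminescence readout, no cutoff given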); settings: DLD-1 viability, CellTiter-Glo luminescence; at 20 µM (top of the series)
# [9] = molecular target: 6-phosphogluconate dehydrogenase, decarboxylating (Homo sapiens) (UniProt P52209); test: inhibition of human phosphogluconate dehydrogenase – biochemical, recombinant enzyme, NADPH absorbance, primary screen (AID 1159550;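 active means at least 20% inhibition of 6-phosphogluconate dehydrogenase activity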); settings: recombinant 6PGD, NADPH absorbance 341 nm; at 10 µM; stronger effect = higher value
# Chain of 6-phosphogluconate dehydrogenase, decarboxylating (Homo sapiens) (P52209 whole entry, looked up): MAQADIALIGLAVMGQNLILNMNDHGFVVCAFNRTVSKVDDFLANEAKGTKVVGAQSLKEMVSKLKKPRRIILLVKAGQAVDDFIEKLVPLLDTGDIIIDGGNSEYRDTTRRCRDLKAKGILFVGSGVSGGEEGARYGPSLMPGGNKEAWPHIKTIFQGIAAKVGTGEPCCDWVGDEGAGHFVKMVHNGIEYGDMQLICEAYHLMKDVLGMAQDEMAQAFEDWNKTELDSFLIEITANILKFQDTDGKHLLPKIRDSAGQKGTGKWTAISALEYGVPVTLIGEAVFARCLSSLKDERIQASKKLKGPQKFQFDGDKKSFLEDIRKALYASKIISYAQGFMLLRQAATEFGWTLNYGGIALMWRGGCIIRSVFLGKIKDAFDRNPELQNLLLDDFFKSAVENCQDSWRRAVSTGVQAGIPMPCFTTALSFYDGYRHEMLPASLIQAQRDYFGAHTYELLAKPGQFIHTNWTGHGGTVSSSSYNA
# [10] = EMT-state selective cytotoxicity in co-culture – imaging, PC-3E GFP, TEM4-18 mCherry, primary screen (AID 1345086;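 active means compounds killing one labelled cell type while sparing the other, by normalised counts and ratio limits, not self-fluorescent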;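 on all read-outs here: cells exposed to compound for 72 h before imaging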;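 on red/green cell ratio (normalised): normalised mesenchymal count divided by normalised epithelial count so high means epithelial killing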); settings: PC-3E GFP / TEM4-18 mCherry co-culture, imaging cell counts, at 1 µM; for red/green cell ratio (normalised): actives lie on both sides
# [11] = test system: Aerobactin synthetase IucA (Klebsiella pneumoniae hvKP1); test: IucA enzyme inhibition, primary screen, biochemical, Spectrum library (AID 1346200; call rule not given here;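 further: 100% = wells without compound and 0% = wells lacking enzyme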); settings: malachite green pyrophosphate, A620, at 8 µM, stronger effect = lower value
# [12] = MELAS cybrid and Rieske KO viability enhancers – cell-based, MELAS cybrids, Rieske KO mouse fibroblasts, CellTiter-Glo, primary screen (AID 1508586); settings: low glucose;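 further: z relative to plate mean and SD of compound and empty wells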
# [13] = molecular target: NAD(+) hydrolase SARM1 (Homo sapiens) (UniProt Q6SZW1); test: blocking NAD cleavage by SARM1 SAM-TIR – cell lysate, NAD-Glo luminescence (AID 1508614;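 active means compound whose remaining NAD level is above about 45 nM, limit read from the data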); settings: SAM-TIR HEK293T lysate NADase, at 1 µM, stronger effect = higher value
# Chain of NAD(+) hydrolase SARM1 (Homo sapiens) (Q6SZW1 whole entry, looked up, the tested form may be a part): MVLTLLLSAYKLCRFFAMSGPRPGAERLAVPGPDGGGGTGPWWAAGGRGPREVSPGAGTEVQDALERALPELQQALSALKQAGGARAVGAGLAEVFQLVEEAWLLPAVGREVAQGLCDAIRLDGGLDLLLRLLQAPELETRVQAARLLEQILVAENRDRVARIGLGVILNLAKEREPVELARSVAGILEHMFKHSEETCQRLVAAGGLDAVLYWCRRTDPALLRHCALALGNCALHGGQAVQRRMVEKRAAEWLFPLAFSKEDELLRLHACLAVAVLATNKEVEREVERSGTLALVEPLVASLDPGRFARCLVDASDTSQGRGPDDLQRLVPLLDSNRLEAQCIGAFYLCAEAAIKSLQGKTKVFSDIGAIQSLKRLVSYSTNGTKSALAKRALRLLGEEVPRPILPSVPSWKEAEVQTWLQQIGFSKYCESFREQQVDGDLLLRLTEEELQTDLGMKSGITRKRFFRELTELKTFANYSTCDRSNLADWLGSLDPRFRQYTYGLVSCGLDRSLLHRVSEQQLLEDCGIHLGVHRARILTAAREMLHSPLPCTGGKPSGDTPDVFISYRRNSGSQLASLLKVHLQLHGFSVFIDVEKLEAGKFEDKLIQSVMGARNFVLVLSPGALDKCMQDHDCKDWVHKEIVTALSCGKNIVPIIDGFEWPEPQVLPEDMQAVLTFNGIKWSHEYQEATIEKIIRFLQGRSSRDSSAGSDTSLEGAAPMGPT
# [14] = molecular target: Mitogen-activated protein kinase 7 (Homo sapiens) (UniProt Q13164); test: Gal4-ERK5 driven luciferase induction – cell-based, HTS, primary screen (AID 1508626;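 active means luciferase signal above three times the same-plate solvent-only control wells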;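 further: luciferase driven by Gal4-ERK5 fusion binding five Gal4 sites before minimal TATA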); settings: HeLa Gal4-ERK5 transactivation, 18 h, at 5 µM, stronger effect = higher value
# Chain of Mitogen-activated protein kinase 7 (Homo sapiens) (Q13164 whole entry, looked up, the tested form may be a part): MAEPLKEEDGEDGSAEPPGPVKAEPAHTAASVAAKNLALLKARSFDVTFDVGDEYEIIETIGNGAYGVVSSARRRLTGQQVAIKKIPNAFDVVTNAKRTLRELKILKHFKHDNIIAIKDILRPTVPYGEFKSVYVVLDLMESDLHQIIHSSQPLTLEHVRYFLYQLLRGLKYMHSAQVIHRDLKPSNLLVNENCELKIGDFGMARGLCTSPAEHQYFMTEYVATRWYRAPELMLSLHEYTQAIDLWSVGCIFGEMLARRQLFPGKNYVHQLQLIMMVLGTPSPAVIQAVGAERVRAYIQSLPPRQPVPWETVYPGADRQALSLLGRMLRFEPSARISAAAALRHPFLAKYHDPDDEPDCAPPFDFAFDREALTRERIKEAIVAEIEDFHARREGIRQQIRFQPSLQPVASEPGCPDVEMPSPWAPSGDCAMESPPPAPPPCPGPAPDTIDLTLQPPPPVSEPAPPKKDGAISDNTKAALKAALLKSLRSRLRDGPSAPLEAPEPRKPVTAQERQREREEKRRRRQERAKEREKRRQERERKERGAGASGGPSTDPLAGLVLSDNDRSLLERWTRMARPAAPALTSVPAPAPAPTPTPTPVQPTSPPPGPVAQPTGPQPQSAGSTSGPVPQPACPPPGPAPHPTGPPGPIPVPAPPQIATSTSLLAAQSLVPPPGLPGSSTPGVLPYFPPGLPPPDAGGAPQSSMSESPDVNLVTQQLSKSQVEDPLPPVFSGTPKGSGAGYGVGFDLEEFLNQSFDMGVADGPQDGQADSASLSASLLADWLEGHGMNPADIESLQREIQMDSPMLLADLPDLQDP
# [15] = yeast 75Q aggregation reduction – 75Q-TubU reporter (AID 1593); settings: Yeast 75Q polyglutamine aggregation reporter
# [16] = blockers of cytochrome c efflux from mitochondria – biochemical, purified mitochondria (AID 1603); settings: stronger effect = lower value;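 further: mouse liver mitochondria challenged with calcium chloride; signal normalized to the plate average as 100%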
# [17] = polyglutamine aggregate formation blockers (AID 1604); settings: polyglutamine-induced protein aggregation inhibition assay; stronger effect = higher value; tested at 2.5 µM
# [18] = galactose survival enhancers in mitochondrial complex I cybrids – cell-based, galactose medium, ATP luminescence, primary screen (AID 1645843;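 active means z-score of at least 1.8 in each of two replicates, scored against plate mean and spread of sample wells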;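 further: positive z means more ATP and so rescue of galactose-driven cybrid death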); settings: complex I mutant cybrid cells, 72 h, stronger effect = higher value
# [19] = P. berghei load reduction in hepatocytes – cell-based, HepG2, luciferase luminescence, HepG2 viability, primary screen (AID 624349; in the data active means parasite load remaining mostly below about 12%, no sharp cut-off; inactive means mostly above about 10%;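 further: 100% = mean of DMSO negative control wells on the same plate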); settings: P. berghei liver stage in HepG2, luciferase luminescence, concentration not given here; parasite load remaining: stronger effect = lower value; viability: measured here: HepG2 viability without parasites
# [20] = viability loss with induced miR-34 in A549 – imaging, A549 dox-inducible miR-34, nuclei and caspase counts, primary screen (AID 1347080;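 active means compounds whose cell count with miR-34 switched on is under 0.7 times the count with it off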); settings: A549 miR-34 inducible, Hoechst nuclei count, 48 h
# [21] = measured here: epithelial PC-3E GFP cell survival
# [22] = measured here: mesenchymal TEM4-18 mCherry cell survival
# [23] = MELAS cybrid survival, CellTiter-Glo 48 h, stronger effect = higher value
# [24] = Rieske KO mouse fibroblast survival, CellTiter-Glo 72 h
# [25] = measured here: relative caspase fold change +Dox/-Dox
# [26] = measured here: total cells with miR-34 induction, stronger effect = lower value
# [27] = measured here: total cells without miR-34 induction
smiles,measurement,setting,value
COCC(=O)N(c1c(C)cccc1C)C(C)C(=O)OC (stereo not given),nuclear beta-catenin stimulation,[1]; at 10 µM,0.1% (inactive)
same,nuclear beta-catenin stimulation,"[1]; stimulation, at 2 µM",0.5%
same,insulin secretion stimulation,[2],-1.7% (inactive)
same,viability decrease,[3],-0.7% (inactive)
same,tube area decrease,[4],-6.8% (inactive)
same,GLP1 secretion stimulation,[5],1.9% (inactive)
same,inhibition of viability,[6],-27% (inactive)
same,viability decrease (inhibition),[7],1.1% (inactive)
same,viability decrease (inhibition),[8],8.85% (inactive)
CC(NC(C)(C)C)C(=O)c1cccc(Cl)c1 (stereo not given),nuclear beta-catenin stimulation,[1]; at 10 µM,-0.1% (inactive)
same,nuclear beta-catenin stimulation,"[1]; stimulation, at 2 µM",7.1%
same,insulin secretion stimulation,[2],0.3% (inactive)
same,viability decrease,[3],-43.9% (inactive)
same,tube area decrease,[4],9.3% (inactive)
same,GLP1 secretion stimulation,[5],0.3% (inactive)
same,inhibition of viability,[6],9.97% (inactive)
same,viability decrease (inhibition),[7],30.2% (inactive)
same,viability decrease (inhibition),[8],-10.5% (inactive)
same,inhibition,[9],-4.52% (inactive)
same,red/green cell ratio (normalised),[10],1.12 (inactive)
same,normalised cell number,[10]; [21],1.04
same,normalised cell number,[10]; [22],1.16
same,activity remaining,[11],97% (inactive)
same,z-score,[12]; [23],-0.0615 (inactive) and 0.02 (inactive) and 0.556 (inactive)
same,z-score,[12]; [24],-0.319 and -0.308 and 0.695
same,remaining NAD,[13],10 nM (inactive)
same,luciferase signal,[14],52 AU (inactive)
COC(=O)C1=CCCN(C)C1,score,[15],1.73
same,cytochrome c release ratio,[16],0.68
same,inhibition of aggregation,[17],81.4%
same,nuclear beta-catenin stimulation,[1]; at 10 µM,4.2% (inactive)
same,nuclear beta-catenin stimulation,"[1]; stimulation, at 2 µM",2.3%
same,insulin secretion stimulation,[2],-0.6% (inactive)
same,viability decrease,[3],-6.9% (inactive)
same,tube area decrease,[4],25.2% (inactive)
same,GLP1 secretion stimulation,[5],-0.8% (inactive)
same,inhibition of viability,[6],-3.33% (inactive)
same,viability decrease (inhibition),[7],8.4% (inactive)
same,viability decrease (inhibition),[8],-18.9% (inactive)
same,inhibition,[9],-2.35% (inactive)
same,red/green cell ratio (normalised),[10],1.16 (inactive)
same,normalised cell number,[10]; [21],0.91
same,normalised cell number,[10]; [22],1.07
same,activity remaining,[11],112% (inactive)
same,z-score,[12]; [23],-0.328 (inactive)
same,z-score,[12]; [24],0.482
same,remaining NAD,[13],10 nM (inactive)
same,luciferase signal,[14],52 AU (inactive)
same,z-score,[18],-0.47 (inactive)
O=c1[nH]oc2c1CCNC2,score,[15],1.55
same,cytochrome c release ratio,[16],0.75
same,inhibition of aggregation,[17],73%
same,parasite load remaining,[19],119% (inactive)
same,viability,[19],90%
same,nuclear beta-catenin stimulation,[1]; at 10 µM,0.9% (inactive)
same,nuclear beta-catenin stimulation,"[1]; stimulation, at 2 µM",-0.2%
same,insulin secretion stimulation,[2],1.95% (inactive)
same,viability decrease,[3],23.2% (inactive)
same,tube area decrease,[4],2% (inactive)
same,GLP1 secretion stimulation,[5],0.6% (inactive)
same,inhibition of viability,[6],7% (inactive)
same,viability decrease (inhibition),[7],-16.8% (inactive)
same,viability decrease (inhibition),[8],2.4% (inactive)
same,inhibition,[9],-2.26% (inactive)
same,red/green cell ratio (normalised),[10],1.27 (inactive)
same,normalised cell number,[10]; [21],0.86
same,normalised cell number,[10]; [22],1.1
same,activity remaining,[11],105% (inactive)
same,fold change,[20]; stronger effect = lower value,0.986 (inactive) and 0.895 (inactive) and 0.961 (inactive)
same,fold change,[20]; [25],0.885 and 0.751 and 0.995
same,cell count,[20]; [26],10200 and 8820 and 8460
same,cell count,[20]; [27],10400 and 9850 and 8810
same,z-score,[12]; [23],0.562 (inactive)
same,z-score,[12]; [24],-0.393
same,remaining NAD,[13],10 nM (inactive)
same,luciferase signal,[14],104 AU (inactive)
same,z-score,[18],0.375 (inactive) and 2.83 (active)
Clc1ccc(COC(Cn2ccnc2)c2ccc(Cl)cc2Cl)cc1 (stereo not given),score,[15],0.26
same,cytochrome c release ratio,[16],0.38
same,inhibition of aggregation,[17],43.9%
same,nuclear beta-catenin stimulation,[1]; at 10 µM,3.6% (inactive)
same,nuclear beta-catenin stimulation,"[1]; stimulation, at 2 µM",4.8%
same,insulin secretion stimulation,[2],2.8% (inactive)
same,viability decrease,[3],101% (active)
same,tube area decrease,[4],108% (active)
same,GLP1 secretion stimulation,[5],23.9% (active)
same,inhibition of viability,[6],102% (active)
same,viability decrease (inhibition),[7],123% (active)
same,viability decrease (inhibition),[8],103% (active)
same,inhibition,[9],-10.8% (inactive)
same,red/green cell ratio (normalised),[10],1.13 (inactive)
same,normalised cell number,[10]; [21],0.92
same,normalised cell number,[10]; [22],1.04
same,activity remaining,[11],123% (inactive)
same,z-score,[12]; [23],-0.276 (inactive) and 1.78 (inactive)
same,z-score,[12]; [24],0.45 and 0.962
same,remaining NAD,[13],10 nM (inactive)
same,luciferase signal,[14],60 AU (inactive)
same,z-score,[18],-1.53 (inactive)
ClCCN1CCCC1,nuclear beta-catenin stimulation,[1]; at 10 µM,0.7% (inactive)
same,nuclear beta-catenin stimulation,"[1]; stimulation, at 2 µM",-0.2%
same,insulin secretion stimulation,[2],4% (inactive)
same,viability decrease,[3],5.1% (inactive)
same,tube area decrease,[4],9.9% (inactive)
same,GLP1 secretion stimulation,[5],-2.4% (inactive)
same,inhibition of viability,[6],-8.3% (inactive)
same,viability decrease (inhibition),[7],8.7% (inactive)
same,viability decrease (inhibition),[8],8.5% (inactive)
O=[N+]([O-])/N=C1\NCCN1Cc1ccc(Cl)nc1,nuclear beta-catenin stimulation,[1]; at 10 µM,0.9% (inactive)
same,nuclear beta-catenin stimulation,"[1]; stimulation, at 2 µM",1.2%
same,insulin secretion stimulation,[2],-1.2% (inactive)
same,viability decrease,[3],-10.2% (inactive)
same,tube area decrease,[4],-4.1% (inactive)
same,GLP1 secretion stimulation,[5],-2% (inactive)
same,inhibition of viability,[6],9.4% (inactive)
same,viability decrease (inhibition),[7],27.9% (inactive)
same,viability decrease (inhibition),[8],-0.3% (inactive)
same,inhibition,[9],-7.9% (inactive)
O=c1[nH]c2ccccc2n1CCCN1CCC(n2c(=O)[nH]c3cc(Cl)ccc32)CC1,nuclear beta-catenin stimulation,[1]; at 10 µM,3.1% (inactive)
same,nuclear beta-catenin stimulation,"[1]; stimulation, at 2 µM",0.9%
same,insulin secretion stimulation,[2],41.9% (active)
same,viability decrease,[3],-17.1% (inactive)
same,tube area decrease,[4],12.9% (inactive)
same,GLP1 secretion stimulation,[5],6.8% (inactive)
same,inhibition of viability,[6],13.1% (inactive)
same,viability decrease (inhibition),[7],13.8% (inactive)
same,viability decrease (inhibition),[8],15.8% (inactive)
same,inhibition,[9],2.55% (inactive)
same,red/green cell ratio (normalised),[10],1.2 (inactive)
same,normalised cell number,[10]; [21],0.91
same,normalised cell number,[10]; [22],1.1
same,activity remaining,[11],117% (inactive)
same,z-score,[12]; [23],-0.488 (inactive) and -0.032 (inactive) and 1.25 (inactive)
same,z-score,[12]; [24],0.597 and -0.334 and 1.01
same,remaining NAD,[13],10 nM (inactive)
same,luciferase signal,[14],44 AU (inactive)
same,z-score,[18],-0.92 (inactive) and -0.455 (inactive) and -0.075 (inactive)
N[C@@H](Cc1ccc(N(CCCl)CCCl)cc1)C(=O)O,score,[15],1.14
same,cytochrome c release ratio,[16],0.77
same,inhibition of aggregation,[17],49.4%
same,parasite load remaining,[19],85.5% (inactive) and 46.9% (inactive)
same,viability,[19],102% and 79%
same,nuclear beta-catenin stimulation,[1]; at 10 µM,5.3% (inactive)
same,nuclear beta-catenin stimulation,"[1]; stimulation, at 2 µM",-1.1%
same,insulin secretion stimulation,[2],-2.1% (inactive)
same,viability decrease,[3],57.9% (active)
same,tube area decrease,[4],89.6% (active)
same,GLP1 secretion stimulation,[5],0.9% (inactive)
same,inhibition of viability,[6],11.2% (inactive)
same,viability decrease (inhibition),[7],8.5% (inactive)
same,viability decrease (inhibition),[8],8.7% (inactive)
same,inhibition,[9],-5.9% (inactive)
same,red/green cell ratio (normalised),[10],0.83 (inactive)
same,normalised cell number,[10]; [21],0.94
same,normalised cell number,[10]; [22],0.77
same,activity remaining,[11],104% (inactive)
same,fold change,[20]; stronger effect = lower value,0.909 (inactive) and 0.963 (inactive)
same,fold change,[20]; [25],1.01 and 1.57
same,cell count,[20]; [26],3400 and 2500
same,cell count,[20]; [27],3740 and 2600
same,z-score,[12]; [23],0.0989 (inactive)
same,z-score,[12]; [24],-1.05
same,remaining NAD,[13],10 nM (inactive)
same,luciferase signal,[14],40 AU (inactive)
same,z-score,[18],-1.76 (inactive)
